Sampled rows, rich in hits. Any-hit rate of the full collection: about 1.6%.
Efflux pump inh – antifungal efflux pump inhibition, Nile Red retention. S. cerevisiae Candida pump triplex. actives 0.44% (n = 330,000). AID 485275. inhibition, % at 10 µM;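 active = plate passing quality check with inhibition over a set limit, or well fluorescence over plate mean plus 4 SD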;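 note: Nile Red retained in pooled yeast measured as flow cytometry median fluorescence; 0% = buffer negative control and 100% = Enniatin B positive control; higher means more Nile Red kept so more efflux inhibition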
ATG4B inhibitor – blocks human ATG4B protease cleavage of LC3 substrate. ATG4B cleavage of LC3-PLA2, NBD-HPC fluorescence, 1 h. inhibition, % at 8.33 µM. actives 0.51% (n = 340,000); in the data active = inhibition above about 40%
Target sequence (Q9Y4P1 whole entry, looked up): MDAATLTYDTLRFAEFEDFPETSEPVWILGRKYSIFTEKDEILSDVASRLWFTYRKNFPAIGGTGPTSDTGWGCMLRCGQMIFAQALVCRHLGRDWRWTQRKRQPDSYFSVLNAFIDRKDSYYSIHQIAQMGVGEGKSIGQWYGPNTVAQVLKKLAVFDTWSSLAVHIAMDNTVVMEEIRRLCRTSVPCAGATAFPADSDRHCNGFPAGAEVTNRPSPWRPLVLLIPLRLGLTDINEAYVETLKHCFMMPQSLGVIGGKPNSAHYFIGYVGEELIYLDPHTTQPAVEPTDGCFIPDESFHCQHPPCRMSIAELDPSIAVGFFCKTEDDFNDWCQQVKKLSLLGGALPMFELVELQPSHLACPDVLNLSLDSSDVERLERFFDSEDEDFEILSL
Yeast superoxide – yeast age-related superoxide inhibition as caloric restriction mimetic. superoxide response (% of plate mean), % at 10 µM. S. cerevisiae aged cells, superoxide DHE fluorescence; stronger effect = lower value. AID 2690. actives 0.18% (n = 330,000);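 active = superoxide response under a set limit, about three screen SD below normal, cut at about 65% in these data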;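 note: yeast aged for seven days with compound at 30 °C before DHE staining; 100% = average MFI of all compound-treated wells on the plate with controls excluded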
GRK2 inh – blocks RNA aptamer binding to human GRK2; P25098; bead flow cytometry, FAM-aptamer displacement from GRK2; inhibition of aptamer binding, % at 10 µM; actives 0.59% (n = 330,000); AID 488847;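 active = inhibition of aptamer binding above 40%, roughly 3 SD of noise, on plates passing a quality check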;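 note: median bead fluorescence of bound FAM aptamer so fluorescent compounds give negative values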
* = called active by the depositor; . = not tested or not shown; ! = not confirmed by another sample.

SMILES	Efflux pump inh	ATG4B inhibitor	Yeast superoxide	GRK2 inh
Cc1ccc(-n2c(N)c(C(=O)Nc3c(C)n(C)n(-c4ccccc4)c3=O)c3nc4ccccc4nc32)cc1C	0	.	96	0
C=Cc1c(C)c2cc3[nH]c(cc4nc(cc5nc(cc1[nH]2)C(C)=C5CCC(=O)O)C(CCC(=O)O)=C4C)c(C)c3C=C	0	48*!	101	6
Cc1ccc(O)c(C(=O)c2cnc3c(c2)CN(C)C(=O)N3)c1	0	-7	89	0
OC(c1ccccc1)C(NCCNCc1ccccc1)c1ccccc1 (configuration not stated)	.	-5	.	.
COc1ccc(C(C(=O)Nc2ccc(C(C)C)cc2)N(Cc2ccco2)C(=O)CC2NC(=O)NC2=O)cc1 (configuration not stated)	0	-14	106	0
O=C1OC(c2ccc3c(c2)OCO3)=N/C1=C\c1ccc(C(=O)O)cc1	0	8	101	53*
CN(c1ccc(OCC(=O)Nc2cc(Cl)ccc2C(=O)O)cc1)S(=O)(=O)c1ccc(F)cc1	0	-12	59*	2
CS(=O)(=O)N(Cc1ccccc1)c1ccc(C(=O)N2CCN(c3cccc(Cl)c3)CC2)cc1	0	56*	92	0
CC(=C\c1ccccc1)/C=C1/SC(=S)N(CCC(=O)Nc2ccccn2)C1=O	0.7*	.	101	5
COc1ccc(Cl)cc1NS(=O)(=O)c1ccc(OC)c(OC)c1	0	-9	100	0
COc1ccccc1C(=O)Nc1cc(-c2ccc(C)cc2)no1	0	14	103	0
Cc1cc(F)ccc1NC(=O)Cn1c(C)csc1=O	0	4	101	3
O=S1(=O)CCN(C(CCO)c2cccc(C(F)(F)F)c2)CC1 (configuration not stated)	0	-7	89	3
CCOC(=O)COc1ccc(S(=O)(=O)NC2CC2)cc1	0	-6	58*	0
C(=C\c1ccco1)/C1=NN(c2ccccc2)C(c2ccco2)C1 (configuration not stated)	1.4*	11	100	0
CC(C)C(=O)NNC(=O)CSc1ncnc2c1cnn2-c1ccccc1Cl	0	-3	105	0
Cc1ccc(CSc2nnc(-c3ccc(NS(=O)(=O)c4ccccc4)cc3)o2)cc1	0	10	100	0
C=C(C)C(=O)Nc1cccc(C2=NOC3(C2)C[C@H](C(N)=O)N(C(=O)CC)C3)c1 (some centres not stated)	0	-7	105	72*
Cc1cc(N/N=C/c2ccc(O)cc2)nc(NS(=O)(=O)c2ccccc2)n1	0	-3	108	74*
O=S(=O)(c1cccs1)N1CN(Cc2ccco2)c2nc3ccccc3nc21	0.7*	1	98	1
NC(=S)N/N=C/c1coc2ccc(Cl)cc2c1=O	0	19	111	2
O=C(COc1ccc(F)cc1)NCCNC(=O)COc1ccc(F)cc1	0	-47	91	0
CC1CCCN(c2ccc(C(=O)Nc3cccnc3)cc2[N+](=O)[O-])C1 (configuration not stated)	0	-4	96	1
O=C(/C=C/Nc1ccc([N+](=O)[O-])cc1)c1ccc(Br)cc1	0	1	91	46*
COC(=O)c1cn(NC(=O)c2ccccc2[N+](=O)[O-])c(=O)c2ccccc12	0	7	115	0
SMILES	Efflux pump inh	ATG4B inhibitor	Yeast superoxide	GRK2 inh
CCCCCC(=O)Nc1cc(S(=O)(=O)O)cc2cc(S(=O)(=O)O)cc(O)c12	.	43*	.	.
CCC(C)NC(=O)c1cc(S(=O)(=O)N2CCCCC2)c[nH]1 (configuration not stated)	0	-6	104	0
CCOc1ccc2nc(N/C(N)=N/C(=S)Nc3ccc(C)c(C)c3)nc(C)c2c1	0	-7	101	94*
O=C1C=C(Nc2ccc(O)cc2)CC(c2ccco2)C1 (configuration not stated)	0	0	98	3
CNC(=O)CC1C(=O)N(c2ccc(OC)cc2)C(=S)N1NC(=O)c1cccc(F)c1 (configuration not stated)	0	4	262	.
CCc1ccccc1NC(=S)N1CCN(c2cccc(OC)c2)CC1	0	1	99	3
CCC1=NNc2cccc3c(OC)ccc1c23	0	.	55*	81*
COc1ccc(N=Cc2cc(Cc3ccccc3Cl)cc([N+](=O)[O-])c2O)cc1OC	0	94*	115	5
CC(C)c1cccc(C(C)C)c1OC(=O)[C@H]1OC(c2ccc(Br)cc2)=C[C@@H]1c1ccc(Br)cc1	0.8*	3	97	1
C#CCOCCOCCOCCNc1nc(N2CCN(C(=O)CCCCCCCCCCNC(=O)[C@H]([C@@H](C)CC)n3cc(CCCCN=C(N)N)nn3)CC2)nc(N2CCN(C(=O)CCCCCCCCCCNC(=O)[C@H](CO)n3cc(CCCCCN)nn3)CC2)n1	2	54*	113	4
Cc1ccc(NC(=O)CN(C)C(=O)c2cc(-c3ccco3)nc3ccccc23)cc1	0	5	89	83*
C#CCOCCOCCOCCNc1nc(N2CCN(C(=O)CCCCCCCCCCNC(=O)Cn3cc(CCCCCN)nn3)CC2)nc(N2CCN(C(=O)CCCCCCCCCCNC(=O)[C@H]([C@@H](C)CC)n3cc(CCCCN=C(N)N)nn3)CC2)n1	1	49*	91	0
CN(C(=S)NC(=O)C12CC3CC(CC(C3)C1)C2)c1ccc(O)cc1	0	-9	102	59*
COc1ccccc1N1CCN(C(=O)NCc2cccc(C(F)(F)F)c2)CC1	0	44*	85	2
Cn1c(=O)c2sccc2n2c(CCCC(=O)Nc3ccc(F)cc3F)nnc12	0	1	109	3
CC(=NCCc1c(C)[nH]c2ccc(OC(F)(F)F)cc12)C1=C(O)CC(c2ccccc2)CC1=O (configuration not stated)	0	-14	65*	5
CC1=CCC(C(=O)O)C(C(=O)NC2CCCCC2)C1 (configuration not stated)	0	-2	110	89*
Cc1ccc(N(CCC(=O)Nc2nnc(C3CC3)s2)S(=O)(=O)c2ccccc2)cc1	10*	.	90	2
COc1cccc(CC2(CO)CCCN(Cc3ccc(C)s3)C2)c1 (configuration not stated)	0	-2	90	0
Cc1cc(C)c(NC(=S)NCC2CCN(C(C)c3ccccc3)C2)c(C)c1 (configuration not stated)	0	25	106	0
CN(Cc1ccccc1)C(=O)c1cccc(NC(=O)Cc2ccc(NC(=O)C3CCN(C(=O)C4CCC4)CC3)cc2)c1	.	-15	.	.
C=C(C)C(=O)Nc1cccc(C2=NOC3(C2)C[C@@H](C(N)=O)N(C(=O)/C(C)=C/C)C3)c1 (some centres not stated)	0	-6	113	94*
CCOc1ccc(CCNC(=O)c2ccc3ccccc3n2)cc1OCC	1	-11	92	3
CCN1CCc2c(sc(N)c2C#N)C1	0	-14	89	63*
COc1cc(C=O)ccc1OCc1cccc(Br)c1	1	4	100	0
CCCOc1cc(C)c(S(=O)(=O)N2CCOCC2)cc1C	0	.	92	1
CCOC(=O)c1ccc2c(c1)C1C=CCC1C(C(=O)O)N2 (configuration not stated)	0	.	99	88*
Cc1ccc(S(=O)(=O)N2CCN(C(=O)COC(=O)c3ccc(Cl)nc3)CC2)c(C)c1	0	3	104	0
CC(C)[C@H](NC(=O)c1ccccc1Cl)C(=O)OCC(=O)NCc1ccc2c(c1)OCO2	0	-11	111	42*
O=C(O)c1cc(-c2ccc(/C=c3\sc4nc5ccc(Br)cc5n4c3=O)o2)ccc1Cl	1.6*	.	95	19

Assay outcomes (PubChem)
